PubChem BioAssay AID2551 (National Center for Advancing Translational Sciences (NCATS), 2010)
Among all 310,000 compounds or so, about 17,000 (5.5%) were called active. Entries that show only a call come without a potency. Inconclusive results (about 11%) are left out. This is one part of a sample in which actives are shown more often than they occur. Calls come from the whole dose curve; as a rule, active = well fitted inhibition curve with a large enough effect; inconclusive = small, poorly fitted or top-dose-only effect, or effect the other way; inactive = no such curve, though single readings can be large or run the other way.

What follows are compounds tested against Nuclear receptor ROR-gamma (Mus musculus) (UniProt P51450) (assay: qHTS for inhibitors of ROR gamma transcriptional activity). Conditions: Drosophila S2 Gal4-RORgamma UAS-luciferase reporter, 20 h; series mostly up to 53.6 µM.
Procedure, shortened: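 Drosophila Schneider cells stably carrying a metallothionein-driven Gal4 DBD–ROR gamma fusion and a UAS-Photinus luciferase reporter were exposed to compound for 1 hr, then induced with copper sulfate (700 uM final) for 20 hr at ambient temperature before luminescence reading.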
Note: nearly all actives have a fitted effect of over 60% in size.
Potency is the fitted concentration of half-maximal effect.

Sequence of Nuclear receptor ROR-gamma (Mus musculus) (P51450 whole entry, looked up, the tested form may be a part): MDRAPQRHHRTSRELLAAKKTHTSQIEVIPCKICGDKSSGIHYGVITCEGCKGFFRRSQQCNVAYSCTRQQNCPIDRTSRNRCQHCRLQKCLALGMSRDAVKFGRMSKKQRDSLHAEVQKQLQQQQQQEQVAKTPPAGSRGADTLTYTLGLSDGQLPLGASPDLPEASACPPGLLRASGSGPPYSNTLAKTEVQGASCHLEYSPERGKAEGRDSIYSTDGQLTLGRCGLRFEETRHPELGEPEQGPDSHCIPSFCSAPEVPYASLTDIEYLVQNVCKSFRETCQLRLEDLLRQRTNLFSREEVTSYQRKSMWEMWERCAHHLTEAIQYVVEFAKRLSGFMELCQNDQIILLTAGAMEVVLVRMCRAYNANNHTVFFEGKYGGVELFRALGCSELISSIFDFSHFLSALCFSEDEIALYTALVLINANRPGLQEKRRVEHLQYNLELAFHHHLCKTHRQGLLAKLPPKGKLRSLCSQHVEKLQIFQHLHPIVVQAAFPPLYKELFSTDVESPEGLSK

| Structure (SMILES) | Potency | activity change, negative = inhibition |
| --- | --- | --- |
| O=S(=O)(NC1CCCCC1N1CCCCC1)c1ccc(Cl)cc1 (centres undefined) | inactive | – |
| Cc1ccnc(NS(=O)(=O)c2ccc(NC(=O)c3oc4ccccc4c3C)cc2)n1 | inactive | – |
| O=Cc1cn(Cc2ccccc2)nc1-c1cccnc1 | inactive | – |
| Cn1c(=O)c2ccccc2n(CC(=O)Nc2ccc3c(c2)OCCO3)c1=O | inactive | – |
| O=c1[nH]c(=S)[nH]c2[nH]c(=S)[nH]c12 | inactive | – |
| Oc1ccc(/C=N/Nc2nc(-c3ccccc3F)nc3ccccc23)c(O)c1 | 10 µM (active) | – |
| CC1Sc2ccc(S(=O)(=O)CCC(=O)NCc3ccccc3Cl)cc2NC1=O (centres undefined) | inactive | – |
| COc1cccc(NC(=O)CCc2nnc3ccc(N4CCC(C)CC4)nn23)c1 | inactive | – |
| CCC(=O)c1ccc(OCC(=O)Nc2ccc3nc(C)sc3c2)cc1 | inactive | – |
| CC(=O)NC(C)c1nc2ccccc2n1Cc1ccccc1F (centres undefined) | inactive | – |
| O=C(CN(Cc1ccc(Br)cc1)S(=O)(=O)c1ccccc1)NCc1ccncc1 | inactive | – |
| CCOC(=O)c1c(NC(=S)NC)sc2c1CCCC2 | 0.891 µM (active) | – |
| Cc1cccc2sc(N(CCCN(C)C)C(=O)CCS(=O)(=O)c3ccccc3)nc12 | 10 µM (active) | – |
| Cc1cccc(-n2cc(CN3CCN(C(=O)c4ncn[nH]4)CC3)c(-c3cccc(F)c3)n2)c1 | inactive | – |
| O=C(NC(Nc1nc2ccc([N+](=O)[O-])cc2s1)(C(F)(F)F)C(F)(F)F)c1ccccc1 | 6.31 µM (active) | – |
| Cc1ccc2c(c1)N(CC(=O)N1CCCC(C)C1)C(=O)CO2 (centres undefined) | inactive | – |
| COc1cccc(-n2cc(C(=O)O)c3ccccc3c2=O)c1 | inactive | – |
| COc1ncnc2sc3c(c12)CCCC3 | inactive | – |
| CCCn1c(C(O)c2cc(OC)ccc2OC)nc2ccccc21 (centres undefined) | 17.8 µM (active) | – |
| Cc1ccc2c(C)c(C(=O)N(C)Cc3ccncn3)oc2c1C | inactive | – |
| O=C(Nc1cccc(C(F)(F)F)c1)c1cc(Br)cc(Br)c1O | 5.01 µM (active) | – |
| CCC(C)(C)C1CCC(=NNC(=O)c2ccc(Br)o2)CC1 (centres undefined) | 11.2 µM (active) | – |
| O=C(Nc1cccnc1Cl)c1cc(-c2ccccc2O)on1 | inactive | – |

| Structure (SMILES) | Potency | activity change, negative = inhibition |
| --- | --- | --- |
| COc1cc(NC(=S)N2CCCC(C)C2)cc(OC)c1OC (centres undefined) | inactive | – |
| COc1cccc(CNn2cn[nH]c2=S)c1OCc1ccccc1 | 2.51 µM (active) | – |
| COc1ccc(C(=O)N/N=C(\C)CC(=O)Nc2ccc(Cl)cn2)cc1 | 5.01 µM (active) | – |
| Cc1ccc(NC(=S)N(CCCN2CCC(C)CC2)Cc2ccco2)cc1 | inactive | – |
| CCCCCN(C(=O)CCC(=O)OCC(=O)NCc1ccc(OC)cc1)c1c(N)n(CCCC)c(=O)[nH]c1=O | inactive | – |
| COc1ccc(NC(=S)N2CCCC(CO)C2)c(OC)c1 (centres undefined) | inactive | – |
| Cn1c(CSCC(=O)Nc2ccccc2)nnc1SCc1ccccc1 | inactive | – |
| COc1cccc(N2C(=O)CN(Cc3ccccc3)C2=S)c1 | inactive | – |
| CCn1c(SCC(=O)Nc2nc3ccc(OC)cc3s2)nnc1-c1ccoc1C | inactive | – |
| CSc1ccccc1NC(=O)c1cc(Cl)sc1Cl | inactive | – |
| O=C(N/N=C/c1ccc2c(c1)OCO2)c1ccc(Cn2cc([N+](=O)[O-])cn2)o1 | inactive | – |
| Cc1cccc(OCC(=O)Nc2ccc(C(=O)O)cc2NC(=O)COc2cccc(C)c2)c1 | inactive | – |
| CCOC(=O)c1cc2c(nc1NC(=S)Nc1ccccc1)CC(C)(CC)OC2 (centres undefined) | 3.55 µM (active) | – |
| CCN1C(=NCCc2cccnc2)N[C@@H](c2ccccc2)C(C(=O)OC)=C1C | inactive | – |
| O=C(Nc1ccnc(-c2ccncc2)n1)c1cccs1 | inactive | – |
| O=C1C=CC(=O)N1c1ccc(N2CCCCC2)cc1 | 5.62 µM (active) | – |
| COC(=O)c1sc(NC(=O)c2csc3c2CCCC3)nc1C | 35.5 µM (active) | – |
| Cc1cccc[n+]1CC(=O)c1ccccc1 | inactive | – |
| Cc1c(Cl)c([N+](=O)[O-])nn1CC(=O)NCCCN1CCOCC1 | inactive | – |
| CC(=O)Nc1ccc(S(=O)(=O)NC2Cc3ccccc3C2)cc1 | inactive | – |
| O=C(C[n+]1cc(Br)cc2ccccc21)c1ccc(F)cc1 | inactive | – |
| Cc1cccc(OCC(=O)NC(=S)Nc2ccccc2N2CCOCC2)c1 | 11.2 µM (active) | – |
| C=C(C)COc1ccc(-c2nc(N)ncc2-c2ccccc2OC)c(O)c1 | inactive | – |

| Structure (SMILES) | Potency | activity change, negative = inhibition |
| --- | --- | --- |
| O=c1c2ccccc2ncn1CCCCOc1ccccc1F | – | 12.9% [at 1.91 µM] (inactive) |
| O=C(Cc1ccccc1)N1CCN(S(=O)(=O)c2ccc([N+](=O)[O-])cc2)CC1 | inactive | – |
| c1ccc(NCc2cccc3ccccc23)nc1 | inactive | – |
| Cc1cccc(C(=O)Nc2nnc(S(=O)(=O)N3CCCCCC3)s2)c1 | inactive | – |
| CC(C)(C)n1nnnc1C(c1ccc2ncccc2c1)N1CCSCC1 (centres undefined) | 10 µM (active) | – |
| O=C(NC1CCN(Cc2ccccc2)CC1)c1ccccc1F | inactive | – |
| CCOC(=O)c1ccc(NC(=O)c2ccc(NC(=O)C3CCCO3)cc2)cc1 (centres undefined) | inactive | – |
| Cc1cc(C)cc(OCC(=O)NC(C)c2ccccc2)c1 (centres undefined) | inactive | – |
| CC(Sc1nnc(CNC(=O)c2ccccc2F)n1C)C(=O)Nc1nccs1 (centres undefined) | inactive | – |
| CCCc1cc(=O)[nH]c(SCC(=O)OCc2ccccc2)n1 | inactive | – |
| O=c1c2c(nc3nc[nH]n13)CCC2 | inactive | – |
| Cc1ccccc1C(=O)Nc1ccccc1NC(=O)c1ccccc1C | inactive | – |
| S=c1[nH]cc(-c2ccc(Cl)cc2)n1-c1ccccc1 | inactive | – |
| O=C(COc1ccc(S(=O)(=O)Nc2cccc(C(F)(F)F)c2)cc1)N1CCOCC1 | inactive | – |
| CCOC(=O)c1sc(NC(=O)c2cc(S(=O)(=O)N3CCOCC3)ccc2C)nc1C | inactive | – |
| CC(=O)N1c2ccc(S(=O)(=O)N3CCC(C(=O)N4CCN(c5ccccc5)CC4)CC3)cc2CC1C (centres undefined) | inactive | – |
| CCc1ccc(CNC(=O)C2CCCN(c3nc4ccccc4o3)C2)cc1 (centres undefined) | inactive | – |
| O=C1c2cccc3cc(Br)cc(c23)C(=O)N1Nc1ccccc1 | inactive | – |
| CCCCNC(=O)N(O)C1N(/N=C/c2ccccc2O)C(=S)SC1(C)C (centres undefined) | 11.2 µM (active) | – |
| Cc1ccnc(SCC(N)=O)n1 | inactive | – |
| CCOC(=O)N1CCN(CCC(=O)Nc2ccccc2)CC1 | inactive | – |
| Cc1ccc(CCNC(=O)c2ccc3nc4ccccc4c(=O)n3c2)cc1 | inactive | – |
| O=C(Nc1ccc(Cl)cn1)c1cnn2cccnc12 | inactive | – |
